In PubChem BioAssay AID1645860 (Buhrlage Lab, Dana-Farber Cancer Institute and Novartis …, 2021) one finds inhibition data, which are given here for 59 compounds.

About 2,500 (5.3%) of roughly 47,000 compounds were called active. No stated cut-off is given here; in the data, active means inhibition above about 30%; inactive means the rest. Many of the other results were omitted from the sample, so actives are more common in it than they were.

The inhibition is the change of the read-out against control, counted positive when it falls.

Ubiquitin carboxyl-terminal hydrolase 30 (Homo sapiens), sequence (Q70CQ3 whole entry, looked up): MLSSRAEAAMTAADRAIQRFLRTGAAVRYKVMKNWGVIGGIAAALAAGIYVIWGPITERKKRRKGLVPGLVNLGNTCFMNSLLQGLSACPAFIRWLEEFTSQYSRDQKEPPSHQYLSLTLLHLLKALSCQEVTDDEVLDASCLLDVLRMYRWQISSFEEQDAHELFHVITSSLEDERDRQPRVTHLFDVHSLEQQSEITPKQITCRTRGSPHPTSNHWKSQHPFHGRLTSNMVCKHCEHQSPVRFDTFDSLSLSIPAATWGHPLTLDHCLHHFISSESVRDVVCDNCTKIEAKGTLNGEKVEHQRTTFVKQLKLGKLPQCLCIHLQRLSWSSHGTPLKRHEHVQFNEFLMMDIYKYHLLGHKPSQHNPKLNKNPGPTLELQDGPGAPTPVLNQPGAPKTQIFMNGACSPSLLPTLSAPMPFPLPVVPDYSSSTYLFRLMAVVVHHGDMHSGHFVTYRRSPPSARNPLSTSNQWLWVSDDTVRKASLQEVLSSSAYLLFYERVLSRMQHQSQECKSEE

This assay addresses Ubiquitin carboxyl-terminal hydrolase 30 (Homo sapiens) (UniProt Q70CQ3). The assay is described as follows: inhibitors of human USP30 deubiquitinase (AID 1645860). The following applies: purified USP30, Ub-rhodamine cleavage fluorescence; at 25 µM; active compounds read high.
On to `O=C(CN1CCN(CC(=O)Nc2ccc3c(c2)OCO3)CC1)Nc1ccc(F)cc1`, for which the inhibition was -29.4% (inactive). As for `c1ccc(Sc2nc(-c3ccccc3)nc3ccsc23)cc1`, the figure is -19% (inactive); as for `Cc1nc(-c2cccc(NC(=O)C3CCN(c4ccccc4)C3=O)c2)no1` (centres undefined), 42.5% (active); as for `CC1CCCN(c2ccc(-c3nc(-c4cccnc4)no3)cc2[N+](=O)[O-])C1` (centres undefined), -2.58% (inactive).

With `COc1ccccc1OCC(=O)Nc1cc(C(F)(F)F)ccc1N1CCCCC1`, the inhibition is -1.33% (inactive). With `COc1ccc(S(=O)(=O)N(C(=O)c2ccccc2)c2ccc3oc4c(c3c2)CCCC4)cc1`, the inhibition was -10.1% (inactive). As for `COc1ccc2ncc(S(=O)(=O)c3ccccc3)c(N3CCOCC3)c2c1`, the figure is -25.7% (inactive); as for `CCCc1cc(=O)oc2cc(OCC(=O)NCc3ccc(OC)cc3)ccc12`, 62.1% (active); as for `COc1cccc(NC(=O)N2CC[C@H]3N(C)CC[C@@]3(C(=O)N3CCCC3)CC2)c1`, -23.3% (inactive). As for `CCOC(=O)C1CCCN(c2cc3n(c(=O)n2)CCc2cc(OC)c(OC)cc2-3)C1` (centres undefined), the figure is -59.6% (inactive); as for `Cc1ccccc1-c1nc(-c2cn(CC(=O)Nc3ccccc3)cn2)no1`, -44.4% (inactive); as for `Cc1nc(-c2cnccn2)n(CC(=O)Nc2ccc(F)cc2)c(=O)c1C`, 2.83% (inactive).

As to `O=C(Nc1nnc(-c2cccs2)o1)C1CCCCC1`, the inhibition is 10.9% (inactive).

In the case of `CC(=O)N1C[C@H]2C3(CCN(C(=O)c4ccccc4)CC3)CC[C@@]2(C(=O)N(C)C)C1`, the inhibition is 25.8% (inactive). Then `CCN(C(=O)COc1cccnc1[N+](=O)[O-])c1ccccc1`, with -14.2% (inactive); and `COc1ccc(CCNCc2c(C(=O)O)n(Cc3ccc(Cl)cc3)c3ccccc23)c(OC)c1OC`, with 18.6% (inactive); and `CC(C)=CCc1cc(O)ccc1O`, with 0.263% (inactive).

Turning to `CCN1CCC2(CC1)OC(=O)C(C)=C2C(=O)NCc1ccccc1OC`, the inhibition is 3.07% (inactive). In the case of `COCCSc1ccc(-c2cccnc2)nn1`, the inhibition was 1.49% (inactive).

In the case of `Cc1nc(-c2ccc(C(=O)NCc3ccc4c(c3)OCO4)cc2)cs1`, the inhibition was 46.2% (active). Then `Cn1c(CCN2CCOCC2)nc2cc(NC(=O)c3ccco3)ccc21`, with -0.464% (inactive); and `COc1ccccc1NC(=O)c1cccc(S(=O)(=O)N2CCc3ccccc32)c1`, with -7.37% (inactive). As for `C=C(NC(=O)C(=C)NC(=O)c1csc(C2=N[C@@H]3c4csc(n4)[C@H]4NC(=O)c5csc(n5)[C@H]([C@](C)(O)[C@@H](C)O)NC(=O)C5CSC(=N5)/C(=C/C)NC(=O)C([C@@H](C)O)NC(=O)c5csc(n5)[C@]3(CC2)NC(=O)[C@H](C)NC(=O)C(=C)NC(=O)[C@H](C)NC(=O)C([C@@H](C)CC)NC2C=Cc3c(C(C)O)cc(nc3[C@H]2O)C(=O)OC4C)n1)C(N)=O` (some centres undefined), the inhibition is -88.3% (inactive).

`O=C1CN(C(=O)c2cccc3ccccc23)C(c2ccc(F)cc2)c2cc(Br)ccc2N1` (centres undefined): the inhibition was 16% (inactive).

For the compound `O=C(NCc1ccc2c(c1)OCO2)C1=CCN(Cc2ccccc2)CC1`, the inhibition was -38.4% (inactive). As for `COc1cccc(NC(=O)Cn2c(C)cc(C)c2-c2nc(C(C)C)no2)c1`, the figure is -10.3% (inactive); as for `C=C1CCC2[C@](C)(CCC[C@]2(C)C(=O)OC)[C@H]1CCc1ccoc1/C=C/C(=O)O` (some centres undefined), 61.8% (active); as for `O=C(Nc1ccc(N2CCN(C3CCCC3)C2=O)nc1)c1cccnc1`, -14.2% (inactive).

In the case of `CCN(CC)S(=O)(=O)c1ccc(C(=O)Nc2sc(C)c(C)c2C(N)=O)cc1`, the inhibition was 36.2% (active). Then `Cn1cc(-c2cnc3n2CCC32CCN(S(=O)(=O)c3cccc(F)c3)CC2)cn1`, with -1.9% (inactive); and `Cc1cccc(NC(=O)c2ccc(N3CCC(C)CC3)c([N+](=O)[O-])c2)c1C`, with -29.1% (inactive); and `CN1[C@@H](CCC(=O)N2CCc3ccccc32)CNC(=O)[C@@H]2[C@H]1CCN2Cc1ncc[nH]1`, with -9.99% (inactive). As for `CCCCOc1ccc(C(=O)Nc2ccc3c(c2)CCC(=O)N3CCC)cc1`, the figure is 46.1% (active); as for `CCN1CCN(c2ccc(NC(=O)c3cccc(C)c3)cn2)C1=O`, -23.3% (inactive).

For the compound `O=C(Nc1c(C(=O)N2CCOCC2)oc2ccccc12)c1ccccc1F`, the inhibition is 10.2% (inactive).

As to `O=C(Cc1ccccc1)N1CCc2[nH]nc(-c3ccc(F)cc3)c2C1`, the inhibition is -4.25% (inactive). As for `COc1cccc(C(=O)NCc2ccc(-c3nc4cnccc4o3)cc2)c1`, the figure is 30.7% (active); as for `Cc1cccc(-c2nnc(-c3cccc(S(=O)(=O)N4CCCC4)c3)o2)c1`, 10.5% (inactive). Then `COCCn1cnc2c(-c3ccccc3)cn(CC(=O)NCc3ccc(F)cc3)c2c1=O`, with -1.66% (inactive). `COc1ccc(C(CNC(=O)c2oc3ccccc3c2C)N2CCOCC2)cc1` (centres undefined): the inhibition is 0.732% (inactive). As for `CCn1c2ccccc2n2c(S(=O)(=O)Cc3ccccc3)nnc12`, the figure is 5.02% (inactive).

Consider `CC12C(=O)N(CCCN3CCOCC3)CC(=O)N1CCc1c2[nH]c2ccccc12` (centres undefined), for which the inhibition is 7.84% (inactive). Then `Cc1cccc(NS(=O)(=O)c2ccc3nnc(C)n3c2)c1`, with -4.01% (inactive); and `COc1ccc(CNC(=O)c2ccccc2N2C(=O)N3CCc4c([nH]c5ccccc45)[C@@]3(C)C2=O)cc1`, with 41.7% (active); and `Cc1ccc(CC(=O)N2CCN(C(=O)c3cc(-c4ccccn4)n[nH]3)CC2)cc1`, with 4.03% (inactive).

Regarding `COc1ccc(NC(=O)CS(=O)(=O)c2cn(CC(=O)N3CCCC3)c3ccccc23)cc1`, the inhibition was 30.4% (active). As to `CN1C(=O)C(C)(C)COc2ccc(NS(=O)(=O)c3ccccc3Cl)cc21`, the inhibition is 0.732% (inactive). Then `O=S(=O)(Nc1cccc(O)c1)c1ccc2oc3ccc(S(=O)(=O)Nc4cccc(O)c4)cc3c2c1`, with 42.9% (active); and `c1ccc(-c2nccc(-c3ccc(-n4cncn4)cc3)n2)nc1`, with 23.2% (inactive). Then `O=c1c2cnc(N3CCCCC3)nc2ccn1Cc1cccnc1`, with 1.8% (inactive); and `CC(C)Cc1nc2sc3c(N(CCO)Cc4ccccc4)ncnc3c2c2c1COC(C)(C)C2`, with 34.9% (active).

On to `Cc1ccc(N2CCn3c(nc4ccccc43)C2)cc1NS(C)(=O)=O`, for which the inhibition is -304% (inactive). Then `CCc1nc(SCC(=O)Nc2cccc3ccccc23)c2oc3ccccc3c2n1`, with 47.2% (active); and `COc1ccc(CCNC(=O)Cn2c(=O)n(CC3CCC(C(=O)NC4CCCC4)CC3)c(=O)c3ccccc32)cc1OC` (centres undefined), with 16.9% (inactive).

As for `CCNC(=O)c1ccc2c(c1)nc1n2CCN(CC2CCCO2)C1` (centres undefined), the inhibition was -93.9% (inactive). Then `COCCn1cnc2c(-c3ccccc3)cn(CC(=O)NCc3ccccc3)c2c1=O`, with -28.3% (inactive).

On to `Cc1ccc(CNC(=O)c2ccc(-c3cccnc3)nc2)cc1`, for which the inhibition was 18.3% (inactive). As for `COc1cccc(NC(=O)c2nnn(Cc3nc(-c4cccc(C)c4)oc3C)c2N)c1`, the figure is -2.05% (inactive). Then `C=C1CC[C@@H]2[C@@]3(C)CCC(=O)C(C)(C)[C@@H]3CC[C@@]2(C)[C@]12Cc1c(c(C)c(C)oc1=O)O2`, with 30.3% (active).
